Assay outcomes (PubChem BioAssay)
This is a sample that favours compounds with a hit; in the whole collection about 9% have one here.
HP1b binding inh: HTS for Inhibitors of HP1-beta Chromodomain Interactions with Methylated Histone Tails. Chromobox protein homolog 1 (Homo sapiens), P83916. AlphaScreen HP1-beta / biotin-H3K9me3 peptide binding. actives 0.56% (n = 390,000). AID 540317, 2011. Potency, µM (top dose mostly 114 µM), most hits filed as inhibitors; further: nearly all actives have a fitted effect of over 70% in size
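AlphaScreen: HP1-beta (50 nM) preformed 30 min with biotin-H3(1-18)K9me3 peptide (50 nM) in PBS pH 7.4, 0.01% Tween-20. Compound added for 30 min at RT, then streptavidin donor/nickel chelate acceptor beads (10 ug/mL) for 30 min.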
PLK1 PBD block: qHTS for Inhibitors of PLK1-PDB (polo-like kinase 1 - polo-box domain): Primary Screen. Serine/threonine-protein kinase PLK1 (Homo sapiens), P53350. Plk1 PBD binding of FITC phosphopeptide, fluorescence polarization. Potency, µM, actives largely listed as inhibitors. actives 2.8% (n = 360,000); further: series mostly up to about 57 µM; nearly all actives have a fitted effect of over 65% in size
Target sequence (P53350 whole entry, looked up, the tested form may be a part): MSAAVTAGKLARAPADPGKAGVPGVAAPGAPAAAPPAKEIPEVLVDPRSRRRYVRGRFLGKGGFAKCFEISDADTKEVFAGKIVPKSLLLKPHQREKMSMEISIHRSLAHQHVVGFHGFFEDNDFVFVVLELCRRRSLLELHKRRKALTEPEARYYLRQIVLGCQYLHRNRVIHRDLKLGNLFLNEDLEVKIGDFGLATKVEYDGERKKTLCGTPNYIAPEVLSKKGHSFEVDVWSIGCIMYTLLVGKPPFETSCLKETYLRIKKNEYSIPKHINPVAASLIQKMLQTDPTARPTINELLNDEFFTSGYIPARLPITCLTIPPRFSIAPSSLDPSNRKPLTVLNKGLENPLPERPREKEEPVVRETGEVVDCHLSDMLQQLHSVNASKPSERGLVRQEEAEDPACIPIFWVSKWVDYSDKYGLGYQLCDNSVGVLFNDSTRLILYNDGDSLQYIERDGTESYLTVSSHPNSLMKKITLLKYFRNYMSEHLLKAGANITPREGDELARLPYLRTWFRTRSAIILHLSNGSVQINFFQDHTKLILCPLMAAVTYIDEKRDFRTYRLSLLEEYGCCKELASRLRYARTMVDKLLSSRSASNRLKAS
12-LOX inh: Primary qHTS assay for inhibitors of human arachidonate 12S-lipoxygenase (ALOX12): Round 2 | Polyunsaturated fatty acid lipoxygenase ALOX12 (Homo sapiens), P18054 | purified 12hLO, xylenol orange hydroperoxide absorbance | Potency, µM (doses to about 108 µM), usual class: inhibitors | actives 1.1% (n = 580,000) | AID 1671190, 2021
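Purified human 12hLO at 150 nM in 25 mM Hepes, 0.01% Triton X-100, pH 7.0, preincubated 15 min at room temperature with compound. Reaction started with 40 uM arachidonic acid, 30 min at room temperature. Hydroperoxide measured by Fe-xylenol orange, 573/405 nm absorbance ratio.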
BAZ2B block: qHTS Assay for Inhibitors of BAZ2B; Bromodomain adjacent to zinc finger domain protein 2B (Homo sapiens), Q9UIF8; Potency, µM (highest dose often 114 µM), hits mostly inhibitors; AID 504333, 2011; AlphaScreen BAZ2B-H3K14Ac peptide displacement; actives 4.4% (n = 360,000); further: nearly all actives have a fitted effect of over 60% in size
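Compounds, titrated to a top concentration of 110 uM, were incubated 30 min at room temperature with preformed BAZ2B/acetyl-K14 H3 peptide complex (50 nM each). Proximity signal was measured by AlphaScreen after 20 min with beads.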
JMJD2A Tudor: qHTS Assay for Inhibitors of JMJD2A-Tudor Domain; actives 4.4% (n = 390,000); Potency, µM (series often up to 114 µM), hits mostly inhibitors; AlphaScreen JMJD2A-Tudor / H3K4me3 peptide binding; further: nearly all actives have a fitted effect of over 50% in size
G9a block: qHTS Assay for Inhibitors of Histone Lysine Methyltransferase G9a. Histone-lysine N-methyltransferase EHMT2 (Homo sapiens), Q96KQ7. G9a H3K9 monomethylation, AlphaScreen, 2 h. Potency, µM (top dose mostly 102 µM), most hits filed as inhibitors. actives 8.8% (n = 350,000); further: nearly all actives have a fitted effect of over 75% in size
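Using a bead-based AlphaScreen, monomethylated H3K9 product from 2 h room-temperature reactions (G9a 20 nM, peptide 500 nM, SAM 20 uM) was detected with 0.5 ug/mL rabbit anti-H3K9me1 antibody.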
A number is an active result; 0 = inactive; ? = inconclusive; - = not tested or not shown; [ ] = remark or other dose. The call rests on the fitted dose curve; in most records, active means well fitted curve in the direction sought with a large enough effect; inconclusive means small, poorly fitted or top-dose-only effect, or another doubt; inactive means no such curve, though single readings can be large; an effect the other way counts as inactive or inconclusive.

SMILES	HP1b binding inh	PLK1 PBD block	12-LOX inh	BAZ2B block	JMJD2A Tudor	G9a block
Cc1cccc(C(=O)OCC(=O)NCc2ccco2)c1	0	0	0	?	?	0
Cc1ccccc1-c1n[nH]c(=S)o1	0	0	?	0	?	13µM
COC(=O)CCC(=O)OC1(C)C(=O)C2=CN(CCCCO)C(c3ccc(OC)cc3)=CC2=C(Br)C1=O (stereo unspecified)	-	-	-	?	-	35µM
Cc1nnc(N/N=C/c2ccccc2C(F)(F)F)n1N	0	0	0	0	0	45µM
COC(=O)c1ccccc1NC(=O)c1noc2c1CC(C(C)(C)C)CC2 (stereo unspecified)	0	0	0	0	0	0[12.7 µM]
COc1ccc(S(=O)(=O)N(C(C)=O)c2ccc(OC(C)=O)c3ccccc23)cc1[N+](=O)[O-]	0	?	0	0	0	79µM
COc1cccc(CN2CCNC(=O)C2CC(=O)NCCn2ccc3ccccc32)c1OC (stereo unspecified)	0	0	0	?	?	40µM
COc1cccc(CC(=O)N2CCOCCNC(=O)[C@@H]3CCC[C@@H]32)c1	-	-	0	-	-	-
COc1cccc(NC(=O)CSC2=C(C#N)C(c3ccco3)C3=C(CCCC3=O)N2)c1 (stereo unspecified)	0	0	0	?	0	?
Cc1ccc(C)c(-c2csc(NC(=O)c3c(C)noc3C)n2)c1	0	0	0	0	0	0
CCC(=O)Nc1cccc(NC(=O)c2cccc([N+](=O)[O-])c2C)c1	0	0	0	0	0	0
CN1Cc2c(N3CCOCC3)nc3sc(C(=O)c4ccc(Br)cc4)c(N)c3c2CC1(C)C	?	0	?	35µM	45µM	45µM
c1ccc2[nH]c3cc4ncnc4cc3nc2c1	0	24µM	0	0	0	0
Cn1nc(C(F)(F)F)c(-c2ccccc2)c1NC(=O)c1nccnc1C(=O)O	0	0	0	79.4µM	?	-
Cc1ccc(C(=O)c2oc3ccccc3c2N)cc1	0	0	0	0	0	?
Cn1nc(-c2ccccc2)c2cc(C(=O)O)sc21	0	0	0	0	0	?
Cc1c2ccccc2nc2c(F)c(NC(C)C)c(F)c(F)c12	0	0	?	0	0	0
COc1ccc(C2Cn3nnc(-c4nc(-c5cccc(C)c5)no4)c3CO2)cc1 (stereo unspecified)	-	-	0	-	-	-
CCOc1ccc(CCNC(=O)CSCc2ccc(C)cc2)cc1OCC	0	0	0	0	0	?
O=C(COc1ccc(-c2nnco2)cc1)c1ccc(F)cc1	-	-	0	-	-	-
COc1ccc2c(c1)C(C)=CC(C)(C)N2S(=O)(=O)c1ccc(C)cc1	0	?	0	0	0	0
CCNC(=S)Nc1ccc(N2CCCCC2)cc1	?	?	0	35.5µM	0	31.6µM
CC(=O)Nc1ccc(CN2CCCCCCC2)cc1	?	0	?	?	3.2µM	0
CCOc1ccccc1NC(=O)COC(=O)Cc1cccs1	0	0	0	0	0	-
COc1c(C)cc(S(=O)(=O)NCc2ccccn2)c(C)c1C	0	0	0	0	25.1µM	0[0.501 µM]
SMILES	HP1b binding inh	PLK1 PBD block	12-LOX inh	BAZ2B block	JMJD2A Tudor	G9a block
O=C(c1ccncc1)N1CCC2(CCCN(Cc3ccccc3)C2)CC1	-	-	0	-	-	0[12.7 µM]
O=C(NCCCN1CCCCC1)C1CCN(c2ncnc3c2nc2n3CCCCC2)CC1	0	27µM	0	0	?	0
CC(=O)Nc1ccc(NC(=O)c2nc(S(=O)(=O)Cc3cccc(C)c3)ncc2Cl)cc1	0	13µM	0	0	0	45µM
CCOC(=O)N1CCC(NC(=O)C(CC)n2nc(C)c3sc4ccccc4c3c2=O)CC1 (stereo unspecified)	-	-	0	-	-	-
C[C@@H](NC(=O)[C@@H]1Cc2ccccc2CN1)C(=O)NCC1CCCO1 (stereo partly specified)	0	0	0	0	0	50.1µM
COc1cc2c(cc1OC)CN(CC(=O)NC(=O)NC1CCCCC1)CC2	0	0	0	0	0	?
Nc1ccc(S(=O)(=O)O)cn1	0	0	0	0	0	?
CC(C)CSc1nc2ccccc2n1CC(=O)O	0	0	?	0	0	0
Cc1ccc(C)c2c(N)c3c(nc12)CCCCC3 (tested in a mixture with another compound)	0	0	0	0	0	45µM
CC(C)CC1NC(=O)c2ccccc2-n2c1nc1ccc(F)cc1c2=O (stereo unspecified)	-	-	?	0	-	0[0.501 µM]
NC[C@H]1O[C@@H](CO)[C@@H](O)[C@H]1N1CCN(c2ncccn2)CC1	-	-	20µM	-	-	-
CCC(=S)/C=C1\Sc2ccccc2N1CCCS(=O)(=O)O	?	?	?	?	28µM	-
Cn1c(=O)n(C)c2cc(N3CCOCC3)c(NS(=O)(=O)c3ccc(Br)cc3)cc21	0	-	0	50µM	0	?
Cc1cccc(CNc2ccc3nnc(C)n3n2)c1	-	-	0	-	-	-
CCOCCc1nnc(NC(=O)c2cccc(F)c2)s1	0	26.7µM	?	0	0[11.4 µM]	0
O=S(=O)(c1ccc(-c2csc(=Nc3ccc(OC(F)(F)Cl)cc3)n2CCCO)cc1)N1CCCC1	0	-	?	89µM	?	1µM
CC(C)C[C@H](NC(=O)OC(C)(C)C)c1nnc(SCc2ccccc2)o1	0	0	0	0	0	?
Cn1c(SCC(=O)Nc2nncs2)nnc1C1CC1	0	?	0	50µM	56µM	-
C[C@@H]1CN([C@H](C)CO)C(=O)CCCn2nncc2CO[C@H]1CN(C)C(=O)Nc1ccnc(N2CCOCC2)c1	-	0	0	-	-	-
COC(=O)C(Br)(C(=O)OC)C(OC)(C(=O)OC)C(=O)OC	-	-	0.71µM	-	-	-
O=C(O)c1ccccc1C(=O)Nc1n[nH]c(=S)s1	28µM	27µM	?	32µM	13µM	1.4µM
CN1CCN(c2ccccc2NC(=O)c2ccc(-c3ccccc3[N+](=O)[O-])o2)CC1	0	0	0	?	56µM	?
O=C(/C=C/c1ccccc1)c1ccc2cccc3c2c1CC3	-	-	0	-	-	-
Cc1ccc(C(=O)N2CCC3(CC2)NC(=O)N(c2ccccc2)N3)cc1	-	-	1.3µM	-	-	-
